For seven compounds, Potency results are on record in PubChem BioAssay (Tox21).

Test [1] can be described thus: Human pregnane X receptor (PXR) small molecule agonists, qHTS cell viability counter screen (AID 1346977). Further: nearly all actives have a fitted effect of over 50% in size. Further: potency means the concentration at half of the fitted maximal effect. The procedure, abridged: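 Tox21 qHTS format; PXR-Luc HepG2, 2,000/well, charcoal-stripped FBS 5%. Cpd exposure 24hr. Read: CellTiter-Fluor fluorescence, multiplexed with luciferase.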
Test [2] can be described thus: Caspase-3/7 induction in HepG2 cells by small molecules, qHTS assay (AID 1346978). Further: nearly all actives have a fitted effect of over 15% in size. The essentials: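 Wild-type HepG2 cells, 2,000/well, settled 5 hr at 37 C and 5% CO2, then compound-treated for 17 hr; caspase-3/7 activity read by luminescent Caspase-Glo 3/7 after 30 min at room temperature.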
The nature of test [3]: Caspase-3/7 induction in CHO-K1 cells by small molecules, qHTS cell viability counter screen (AID 1346979). Further: nearly all actives have a fitted effect of over 35% in size. Further: potency means the concentration at half of the fitted maximal effect. The essentials: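 CellTiter-Fluor viability check, qHTS format: wild-type CHO-K1, 16hr compound treatment, 1hr reagent incubation, fluorescence read.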
A short description of test [4]: Caspase-3/7 induction in CHO-K1 cells by small molecules, qHTS assay (AID 1346980). Further: nearly all actives have a fitted effect of over 15% in size. The essentials: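 Wild-type CHO-K1 cells exposed to compounds for 17hr at 37 C, 5% CO2. Caspase-3/7 activity then measured by Caspase-Glo 3/7 luminescence after 30min at room temperature.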
A short description of test [5]: Caspase-3/7 induction in HepG2 cells by small molecules, qHTS cell viability counter screen (AID 1346981). Further: nearly all actives have a fitted effect of over 30% in size. Further: potency means the concentration at half of the fitted maximal effect. The procedure, abridged:
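Counter screen for cytotoxicity: HepG2 exposed 16 hr to compounds, then CellTiter-Fluor viability signal (fluorescence, 1 hr reagent incubation).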

The target in test [6] is Nuclear receptor subfamily 1 group I member 2 (Homo sapiens) (UniProt O75469). As to the kind of experiment: Human pregnane X receptor (PXR) small molecule agonists, qHTS assay (AID 1346982). Further: nearly all actives have a fitted effect of over 35% in size. Further: potency means the concentration at half of the fitted maximal effect. The essentials: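 Luminescence (ONE-Glo, 30 min RT) after 24 hr compound exposure of PXR-Luc HepG2 cells; cells rested 5 hr post-plating in 5% charcoal-stripped FBS medium.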
Sequence of Nuclear receptor subfamily 1 group I member 2 (Homo sapiens) (O75469 whole entry, looked up): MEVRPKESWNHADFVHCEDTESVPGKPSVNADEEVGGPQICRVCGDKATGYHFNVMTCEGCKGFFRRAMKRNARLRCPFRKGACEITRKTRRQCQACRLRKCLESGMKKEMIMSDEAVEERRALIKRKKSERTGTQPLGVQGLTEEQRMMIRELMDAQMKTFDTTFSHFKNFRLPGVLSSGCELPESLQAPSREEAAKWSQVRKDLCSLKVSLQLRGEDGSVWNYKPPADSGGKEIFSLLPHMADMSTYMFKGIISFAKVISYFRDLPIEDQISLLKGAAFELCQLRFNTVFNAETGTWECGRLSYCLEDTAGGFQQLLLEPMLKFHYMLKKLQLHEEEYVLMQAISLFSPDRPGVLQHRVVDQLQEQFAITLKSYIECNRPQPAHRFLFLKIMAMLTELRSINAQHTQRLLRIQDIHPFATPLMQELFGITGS
For test [7], the target named is Acetylcholinesterase (Homo sapiens) (UniProt P22303). As to the kind of experiment: Acetylcholinesterase (AChE) small molecule antagonists: colormetric cell-based qHTS assay (AID 1347395; calls by dose curve; further: nearly all actives have a fitted effect of over 30% in size; further: potency means the concentration at half of the fitted maximal effect). The essentials: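 AChE inhibition read colorimetrically via DTNB–thiocholine in SH-SY5Y cells. Compound 30 min, substrate 90 min, both 37 C.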
Sequence of Acetylcholinesterase (Homo sapiens) (P22303 whole entry, looked up): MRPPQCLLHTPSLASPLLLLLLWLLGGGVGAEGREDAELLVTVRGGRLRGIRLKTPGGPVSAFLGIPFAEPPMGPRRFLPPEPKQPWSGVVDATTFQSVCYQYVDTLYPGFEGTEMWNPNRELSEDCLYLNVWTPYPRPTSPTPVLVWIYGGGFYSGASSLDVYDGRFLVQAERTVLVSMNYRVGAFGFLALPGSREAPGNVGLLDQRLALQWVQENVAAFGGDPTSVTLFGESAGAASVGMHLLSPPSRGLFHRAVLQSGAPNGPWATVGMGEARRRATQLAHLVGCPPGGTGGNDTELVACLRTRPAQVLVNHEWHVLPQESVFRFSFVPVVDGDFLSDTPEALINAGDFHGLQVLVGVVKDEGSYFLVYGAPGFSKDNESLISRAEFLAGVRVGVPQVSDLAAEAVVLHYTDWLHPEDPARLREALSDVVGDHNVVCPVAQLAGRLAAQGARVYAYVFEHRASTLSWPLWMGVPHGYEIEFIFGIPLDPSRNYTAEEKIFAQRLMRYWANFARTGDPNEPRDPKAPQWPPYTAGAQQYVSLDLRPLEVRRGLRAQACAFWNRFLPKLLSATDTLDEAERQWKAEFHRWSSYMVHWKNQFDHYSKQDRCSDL
Test [8] shares this target. In words: Acetylcholinesterase (AChE) small molecule antagonists: enzyme-based qHTS assay (AID 1347397; calls by dose curve; further: nearly all actives have a fitted effect of over 55% in size; further: potency means the concentration at half of the fitted maximal effect). To be noted: Potency: AChE enzyme activity inhibition; outcome: AChE enzyme activity inhibition. The procedure, abridged: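 Enzyme inhibition was scored from DTNB-detected thiocholine formed by recombinant human AChE acting on acetylthiocholine. The 30 min compound preincubation and 10 min substrate reaction were both run at room temperature, with DMSO as vehicle control.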

Test [9] has the same target. As to the kind of experiment: Acetylcholinesterase (AChE) small molecule antagonists: fluorescence cell-based qHTS assay (AID 1347398; calls by dose curve; further: nearly all actives have a fitted effect of over 50% in size; further: potency means the concentration at half of the fitted maximal effect). To be noted: Potency: AChE activity; outcome: AChE activity. The procedure, abridged:
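Endogenous acetylcholinesterase of SH-SY5Y neuroblastoma cells is measured in situ. After overnight attachment and 30 min compound exposure, cells receive acetylthiocholine and Thiolite Green; fluorescence is read after 40 min at room temperature.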

For test [10] the target is unchanged. In words: Acetylcholinesterase (AChE) small molecule antagonists: enzyme-based qHTS assay with human liver microsomes (AID 1347399; calls by dose curve; further: nearly all actives have a fitted effect of over 60% in size; further: potency means the concentration at half of the fitted maximal effect). The following applies: Potency: qHTS inhibition; outcome: qHTS inhibition. The essentials:
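Recombinant human AChE (50 mU/mL in the enzyme mix) and human liver microsomes (0.25 mg/mL final) were preincubated with compound and NADPH (0.25 mg/mL final) for 30 min at 37 C. Acetylthiocholine/DTNB was then added; thiocholine was read colorimetrically after 10 min at room temperature.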

Test [11] deals with Cytochrome P450 2C19 (Homo sapiens) (UniProt P33261). As to the kind of experiment: Cytochrome P450 Family 2 Subfamily C Member 19 (CYP2C19) small molecule antagonists: luciferase reporter qHTS assay (AID 1671197). Further: nearly all actives have a fitted effect of over 65% in size. Further: potency means the concentration at half of the fitted maximal effect. The procedure, abridged:
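Luminescent readout of CYP2C19 activity: luciferin product detected 20 min after adding detection reagent. Before that, compound and enzyme-substrate mix preincubated 10 min at room temperature; NADPH-regenerating system started a 1 h, 37C reaction. Ketoconazole as positive control.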

The target in test [12] is Cytochrome P450 1A2 (Homo sapiens) (UniProt P05177). As to the kind of experiment: Cytochrome P450 Family 1 Subfamily A Member 2 (CYP1A2) small molecule antagonists: luciferase reporter qHTS assay (AID 1671199). Further: nearly all actives have a fitted effect of over 50% in size. Further: potency means the concentration at half of the fitted maximal effect. The procedure, abridged: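 Signal from luciferin formed by CYP1A2 from a proluciferin substrate is read as luminescence, expressed in relative luminescence units. Compounds sit with enzyme 10 min, NADPH-driven reaction runs 1 h, all at room temperature.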
Sequence of Cytochrome P450 1A2 (Homo sapiens) (P05177 whole entry, looked up): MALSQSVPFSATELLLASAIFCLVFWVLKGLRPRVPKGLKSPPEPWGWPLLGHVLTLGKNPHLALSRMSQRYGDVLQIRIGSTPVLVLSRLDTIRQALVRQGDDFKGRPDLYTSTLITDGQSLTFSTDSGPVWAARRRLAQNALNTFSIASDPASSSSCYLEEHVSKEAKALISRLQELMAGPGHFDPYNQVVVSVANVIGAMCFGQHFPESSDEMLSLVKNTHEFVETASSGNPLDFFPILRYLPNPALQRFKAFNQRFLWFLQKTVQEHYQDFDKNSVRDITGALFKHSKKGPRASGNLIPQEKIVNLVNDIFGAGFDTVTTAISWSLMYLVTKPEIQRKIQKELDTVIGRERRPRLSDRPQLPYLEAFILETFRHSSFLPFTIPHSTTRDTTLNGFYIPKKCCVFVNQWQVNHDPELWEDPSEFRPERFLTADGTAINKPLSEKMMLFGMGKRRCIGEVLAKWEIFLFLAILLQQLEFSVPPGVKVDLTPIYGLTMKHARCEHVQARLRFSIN

Test [13] has as its target Voltage-gated inwardly rectifying potassium channel KCNH2 (Homo sapiens) (UniProt Q12809). In words: Human Ether-a-go-go-Related Gene (hERG) channel small molecule antagonists: fluorescence cell-based qHTS assay (AID 1671200). Further: nearly all actives have a fitted effect of over 50% in size. Further: potency means the concentration at half of the fitted maximal effect. The essentials: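 Kinetic two-minute fluorescence traces, sampled at 1 s, were collected following thallium stimulus of U2OS cells (1000 per well) that had been cultured overnight at 37 C and loaded with FluxOR II.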

The target of test [14] is Cytochrome P450 3A4 (Homo sapiens) (UniProt P08684). As to the kind of experiment: Cytochrome P450 Family 3 Subfamily A Member 4 (CYP3A4) small molecule antagonists: luciferase reporter qHTS assay (AID 1671201). Further: nearly all actives have a fitted effect of over 50% in size. Further: potency means the concentration at half of the fitted maximal effect. The essentials: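 Proluciferin-to-luciferin conversion by CYP3A4, NADPH-regenerated, 1 h RT; luminescence read as RLU. Ketoconazole as control.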
Sequence of Cytochrome P450 3A4 (Homo sapiens) (P08684 whole entry, looked up): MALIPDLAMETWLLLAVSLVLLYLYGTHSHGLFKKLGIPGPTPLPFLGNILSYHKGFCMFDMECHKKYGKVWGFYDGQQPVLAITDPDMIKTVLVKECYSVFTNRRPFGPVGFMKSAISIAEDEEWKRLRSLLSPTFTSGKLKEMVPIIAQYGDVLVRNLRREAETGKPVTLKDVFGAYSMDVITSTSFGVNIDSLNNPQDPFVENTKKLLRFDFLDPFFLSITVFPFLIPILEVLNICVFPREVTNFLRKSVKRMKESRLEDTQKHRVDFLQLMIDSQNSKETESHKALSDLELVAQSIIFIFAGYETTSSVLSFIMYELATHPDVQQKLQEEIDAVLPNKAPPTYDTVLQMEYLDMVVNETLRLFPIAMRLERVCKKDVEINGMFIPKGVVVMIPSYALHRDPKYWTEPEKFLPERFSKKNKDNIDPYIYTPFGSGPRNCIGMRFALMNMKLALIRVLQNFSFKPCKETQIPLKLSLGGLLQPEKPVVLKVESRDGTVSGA
The target in test [15] is Cytochrome P450 2C9 (Homo sapiens) (UniProt P11712). In words: Cytochrome P450 Family 2 Subfamily C Member 9 (CYP2C9) small molecule antagonists: luciferase reporter qHTS assay (AID 1671198). Further: nearly all actives have a fitted effect of over 50% in size. Further: potency means the concentration at half of the fitted maximal effect. The procedure, abridged:
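P450-Glo proluciferin substrate with CYP2C9 enzyme; 10 min RT preincubation, then NADPH regeneration 1 h at 37C; luciferin detection reagent 20 min RT, luminescence in relative luminescence units.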

Test [16] has as its target Cytochrome P450 2D6 (Homo sapiens) (UniProt P10635). As to the kind of experiment: Cytochrome P450 Family 2 Subfamily D Member 6 (CYP2D6) small molecule antagonists: luciferase reporter qHTS assay (AID 1671196). Further: nearly all actives have a fitted effect of over 50% in size. Further: potency means the concentration at half of the fitted maximal effect. The essentials:
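Inhibition of CYP2D6 was gauged by loss of luminescence, since light produced tracks the luciferin generated from a proluciferin substrate. A 10 min room-temperature preincubation preceded 1 h NADPH-supported turnover.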

Values joined by “and” are separate entries in the source; they are usually repeats but may differ in a detail not shown here. Identical values can stand only once. Records with an inconclusive call do not appear. Active and inactive are the calls of the source. Unless noted, the call rests on the fitted dose curve; in most records, active means well fitted curve in the direction sought with a large enough effect in the repeat runs; inconclusive means weak or mixed curves; inactive means no such curve, though single readings can be large; an effect the other way counts as inactive or inconclusive.

Sequence of Cytochrome P450 2C19 (Homo sapiens) (P33261 whole entry, looked up): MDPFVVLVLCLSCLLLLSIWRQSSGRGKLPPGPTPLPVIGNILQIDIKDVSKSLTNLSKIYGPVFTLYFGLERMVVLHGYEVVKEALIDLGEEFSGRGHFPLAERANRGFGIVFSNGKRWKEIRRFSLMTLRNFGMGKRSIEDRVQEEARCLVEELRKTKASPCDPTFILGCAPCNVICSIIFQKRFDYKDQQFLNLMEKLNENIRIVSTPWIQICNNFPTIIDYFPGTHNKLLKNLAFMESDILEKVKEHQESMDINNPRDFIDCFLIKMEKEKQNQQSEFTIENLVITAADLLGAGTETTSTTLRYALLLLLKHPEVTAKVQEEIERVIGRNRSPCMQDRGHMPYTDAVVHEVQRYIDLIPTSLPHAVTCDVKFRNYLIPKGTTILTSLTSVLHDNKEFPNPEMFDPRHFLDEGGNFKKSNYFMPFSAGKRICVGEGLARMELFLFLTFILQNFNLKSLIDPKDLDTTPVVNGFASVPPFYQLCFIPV
Sequence of Voltage-gated inwardly rectifying potassium channel KCNH2 (Homo sapiens) (Q12809 whole entry, looked up): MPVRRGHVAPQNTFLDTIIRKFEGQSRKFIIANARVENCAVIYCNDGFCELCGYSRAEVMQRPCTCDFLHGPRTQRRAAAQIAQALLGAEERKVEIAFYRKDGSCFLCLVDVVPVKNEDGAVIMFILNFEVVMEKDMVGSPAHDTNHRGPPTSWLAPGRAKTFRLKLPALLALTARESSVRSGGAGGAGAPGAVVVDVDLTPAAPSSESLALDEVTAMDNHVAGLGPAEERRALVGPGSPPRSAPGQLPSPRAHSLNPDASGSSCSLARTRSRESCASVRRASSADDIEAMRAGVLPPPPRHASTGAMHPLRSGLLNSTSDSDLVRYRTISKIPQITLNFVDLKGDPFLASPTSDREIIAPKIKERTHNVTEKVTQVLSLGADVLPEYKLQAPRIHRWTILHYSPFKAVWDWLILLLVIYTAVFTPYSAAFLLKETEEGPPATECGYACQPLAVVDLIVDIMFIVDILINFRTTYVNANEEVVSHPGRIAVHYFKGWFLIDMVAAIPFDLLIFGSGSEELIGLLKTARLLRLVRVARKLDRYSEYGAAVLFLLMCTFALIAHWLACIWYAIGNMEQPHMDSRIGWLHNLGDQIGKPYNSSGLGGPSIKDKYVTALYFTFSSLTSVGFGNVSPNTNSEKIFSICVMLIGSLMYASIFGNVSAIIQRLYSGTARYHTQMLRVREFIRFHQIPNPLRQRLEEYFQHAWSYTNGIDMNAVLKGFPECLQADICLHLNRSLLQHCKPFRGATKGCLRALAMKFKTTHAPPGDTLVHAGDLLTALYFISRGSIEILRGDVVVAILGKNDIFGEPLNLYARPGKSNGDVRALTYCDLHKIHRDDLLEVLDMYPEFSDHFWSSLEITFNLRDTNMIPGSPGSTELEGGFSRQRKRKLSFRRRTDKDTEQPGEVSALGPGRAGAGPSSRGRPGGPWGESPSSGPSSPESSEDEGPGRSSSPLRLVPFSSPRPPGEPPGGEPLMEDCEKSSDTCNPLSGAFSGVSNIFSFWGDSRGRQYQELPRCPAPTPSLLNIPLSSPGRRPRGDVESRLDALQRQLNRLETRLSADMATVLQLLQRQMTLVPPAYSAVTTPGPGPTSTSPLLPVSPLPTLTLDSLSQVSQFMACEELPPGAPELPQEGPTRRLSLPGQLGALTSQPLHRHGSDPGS
Sequence of Cytochrome P450 2D6 (Homo sapiens) (P10635 whole entry, looked up): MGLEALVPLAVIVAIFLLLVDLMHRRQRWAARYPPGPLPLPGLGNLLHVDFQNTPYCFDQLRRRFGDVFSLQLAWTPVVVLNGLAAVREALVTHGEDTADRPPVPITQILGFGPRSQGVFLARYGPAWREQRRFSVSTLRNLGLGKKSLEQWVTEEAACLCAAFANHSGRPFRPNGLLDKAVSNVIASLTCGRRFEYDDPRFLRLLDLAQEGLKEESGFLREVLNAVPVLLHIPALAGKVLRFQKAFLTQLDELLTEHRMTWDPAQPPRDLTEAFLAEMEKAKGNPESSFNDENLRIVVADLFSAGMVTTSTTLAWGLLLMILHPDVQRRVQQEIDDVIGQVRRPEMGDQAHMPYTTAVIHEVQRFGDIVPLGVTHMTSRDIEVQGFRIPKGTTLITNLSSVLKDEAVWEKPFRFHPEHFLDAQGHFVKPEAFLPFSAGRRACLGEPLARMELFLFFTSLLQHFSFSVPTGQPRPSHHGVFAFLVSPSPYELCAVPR
Sequence of Cytochrome P450 2C9 (Homo sapiens) (P11712 whole entry, looked up): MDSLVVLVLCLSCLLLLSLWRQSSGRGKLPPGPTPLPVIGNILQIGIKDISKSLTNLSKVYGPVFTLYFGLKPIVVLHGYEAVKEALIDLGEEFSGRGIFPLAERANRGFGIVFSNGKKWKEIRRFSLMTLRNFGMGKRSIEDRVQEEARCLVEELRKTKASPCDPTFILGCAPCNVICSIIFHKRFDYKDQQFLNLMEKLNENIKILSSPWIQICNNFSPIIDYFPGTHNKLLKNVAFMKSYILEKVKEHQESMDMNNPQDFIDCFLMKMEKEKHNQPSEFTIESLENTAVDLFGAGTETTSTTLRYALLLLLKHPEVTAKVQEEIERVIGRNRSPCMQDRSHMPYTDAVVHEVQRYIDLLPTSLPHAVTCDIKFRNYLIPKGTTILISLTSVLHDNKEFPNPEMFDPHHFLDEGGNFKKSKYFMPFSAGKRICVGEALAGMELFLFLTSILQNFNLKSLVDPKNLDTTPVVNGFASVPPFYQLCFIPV

As to `Cc1nc(N(C)C)nc(OC(=O)N(C)C)c1C`, the Potency result in test [1], in test [2], in test [3], in [4], in [5] and in test [6] was “inactive” each time. The Potency entry in [13] and in [14] was “inactive” in each case. For the same compound, the Potency in test [7] is 11.2 µM (active); in [8] it was 10 µM (active); in test [9], 11.2 µM (active); in test [10], 63.3 µM (active); in test [11], 79.6 µM (active); in test [12], 22.4 µM (active).

On to `O=C(N[C@H]1CN2CCC1CC2)c1ccc2c(c1)OCCO2`, for which the Potency entry in [1], in [2], in test [3], in test [4], in test [5] and in test [6] was “inactive” throughout. For the same compound, the Potency result in test [8], in [10], in test [11], in [15], in test [12] and in test [13] was “inactive” each time. For the same compound, in [14], the Potency entry was “inactive”.

`Cc1nnc(-c2ccccc2)c(=O)n1N`: the Potency entry in [1], in test [2], in test [3], in [4], in [5] and in [6] was “inactive” throughout. Further, the Potency entry in [8], in [9], in test [10], in test [16], in [11] and in [13] was “inactive” each time. For the same compound, the Potency result in test [14] is “inactive”. Besides, the Potency in [12] was 35.6 µM (active).

Take `C=CCOCC1CO1` (stereo unspecified): the Potency result in test [1], in test [2], in [3], in test [4], in test [5] and in test [6] was “inactive” throughout. Moreover, the Potency result in test [7], in [8], in test [9], in test [10], in test [11] and in test [15] was “inactive” throughout. The Potency result in [13] was “inactive”. Moreover, the Potency in test [14] was 30.9 µM (active).

With `O=C(NC(=O)c1cc(F)c(F)cc1Cl)Nc1cc(F)ccc1N1CCC(C(=O)O)CC1`, the Potency result in [1], in [2], in test [3], in [4], in [5] and in test [6] was “inactive” in each case. For the same compound, the Potency entry in [7], in test [8], in [9], in test [10], in [11] and in [12] was “inactive” each time. Further, the Potency entry in test [13] and in [14] was “inactive” throughout.

As to `COc1ccc(C(O)(c2cncnc2)C2CC2)cc1` (stereo unspecified), the Potency result in [1], in [2], in test [3], in test [4], in test [5] and in test [6] was “inactive” in each case. The Potency result in [8], in [9], in [10] and in [13] was “inactive” throughout. In addition, the Potency in test [11] was 20 µM (active); in [15] it was 63.3 µM (active); in test [14], 0.894 µM (active).

On to `CCCN(CCOc1c(Cl)cc(Cl)cc1Cl)C(=O)n1ccnc1`, for which the Potency in test [1] was 50.1 µM (active); in [3] it was 62.4 µM (active); in [5], 62.4 µM (active); in [6], 7.86 µM (active) and 3.44 µM (active); in test [16], 363 nM (active) and 1 µM (active); in test [11], 22.9 nM (active) and 50.2 nM (active). Also, the Potency in test [15] was 457 nM (active) and 796 nM (active); in test [12], 129 nM (active) and 224 nM (active); in test [13], 12.6 µM (active) and 19.5 µM (active); in test [14], 32.4 nM (active) and 100 nM (active). Also, the Potency result in test [2], in test [4], in [8] and in test [10] was “inactive” in each case.
